Inconclusive results are not listed. A call without a number means that no potency is given here. Calls of active or inactive are those of the source. Calls come from the whole dose curve.

This assay can be described thus: qHTS assay to identify small molecule agonists of the AP-1 signaling pathway - cell viability counter screen (AID 1159525). Note: nearly all actives have a fitted effect of over 55% in size. The conditions noted are these: ME-180 (cervical carcinoma) AP-1-bla cells viability, ATP luminescence, 5 h; series mostly up to 76.8 µM. An excerpt:
National Center for Advancing Translational Sciences [NCATS]
NIH Chemical Genomics Center [NCGC]
U.S. Environmental Protection Agency [EPA]
National Institutes of Environmental Health Sciences [NIEHS]
National Toxicology Program [NTP]
U.S. Food and Drug Administration [FDA]
Activator protein-1 (AP-1), a transcription factor, plays an important role in tumor genesis by regulating genes involved in cell proliferation, differentiation, apoptosis, and angiogenesis. AP-1 activity is induced by a complex network of signaling pathways that involves extracellular signals, such as growth factors. The AP-1 protein complex formed from c-Fos and c-Jun binding to the AP-1 response element results in transcriptional activation of genes containing such elements within their promoter.
Low molecular weight molecules have been discovered and developed to modulate various components of these signaling pathways, for example, MAP kinase inhibitors. However, many points of pathway modulation remain untested due to the lack of chemical probes making this signaling locus of general interest.
Using a beta-lactamase reporter-gene under control of the AP-1 response element, a cell-based assay [CellSensor(TM) AP-1-bla ME-180 developed by Invitrogen Corp.] was used to measure EGF-induced signaling. The Tox21 10K library compounds were measured for their ability to positively modulate the action of EC50 EGF on reporter gene activity. Compounds were screened in a 15-pt titration series in 1536-well format. The cytotoxicity of the Tox21 compound library against this cell line was tested in parallel by measuring the intra cellular ATP content in the same wells.
Tox21 Assay Protocol Summary:
2500 cells/5uL in Opti-MEM medium containing 0.5% dialyzed FBS, 0.1 mM NEAA, 1 mM sodium pyruvate and 10 mM HEPES was dispensed into 1536-well black wall/clear bottom plates using a Multidrop dispenser and cells were cultured at 37 degrees Celsius overnight. Next day 23 nL of compounds dissolved in DMSO, positive controls or DMSO were delivered to each well using a pin tool. The plates were incubated at 37 degrees Celsius for 5 hours. 1 uL of LiveBLAzerTM B/G FRET substrate (Solution A+B+C+D) was added to each well using a Flying Reagent Dispenser. After incubated at room temperature for 2.5 hours the plates were measured on an EnVision plate reader at Excitation 405nm, Emission1=460nm and Emission 2=530nm. The %Activity was determined from the ratio of 460nm/530nm.
After the plates were read for Beta-Lactamase assay on Envision; 3 ul Cell Titer Glo (Promega) was added to measure the cytotoxicity and the plates were then incubated at RT in dark for 30 min. The luminescence was read on ViewLux (Perkin Elmer, Shelton, CT) using 6 sec exposure. ViewLux data was expressed as relative luminescence units.
For primary data analysis, raw plate reads for each titration point were first normalized relative to […] EGF control (100%) and DMSO only wells (basal, 0%).
For primary data analysis for viability assay, raw plate reads for each titration point were first normalized Tetra n-octyl ammonium bromide control (-100%) and DMSO (control, 100%).
Consider `CCCCN(CCCC)SN(C)C(=O)Oc1cccc2c1OC(C)(C)C2`, for which the Potency entry is “inactive”.

As for `COC(=O)NS(=O)(=O)c1ccc(N)cc1`, the Potency result was “inactive”.

Consider `O=NN1CCCC1`, for which the Potency result is “inactive”.

As for `Clc1ccc(Cl)cc1`, the Potency result was “inactive”.

Turning to `CC(C)C#N`, the Potency result was “inactive”.

On to `CC(C#N)CCC#N` (stereo not given), for which the Potency entry was “inactive”.

Regarding `CC(C)(C)OOC(=O)c1ccccc1`, the Potency result was “inactive”.

`COC(=O)NC(=S)Nc1ccccc1NC(=S)NC(=O)OC`: the Potency entry was “inactive”.

Take `Cc1ccc(N)cc1N`: the Potency result was “inactive”.

On to `OCCN(CCO)CCO`, for which the Potency entry is “inactive”.

Regarding `CN(C)N=O`, the Potency result was “inactive”.

For the molecule `[N-]=[N+]=[N-]`, the Potency entry was “inactive”.

Take `C=C(C)CCl`: the Potency entry was “inactive”.

For the molecule `O=NN1CCCCCCC1`, the Potency entry is “inactive”.

On to `CC1OC(C)OC(C)O1` (stereo not given), for which the Potency result is “inactive”.

On to `c1ccc(OP(Oc2ccccc2)Oc2ccccc2)cc1`, for which the Potency result was “inactive”.

As to `Cc1ccc([N+](=O)[O-])cc1C`, the Potency result was “inactive”.

Regarding `c1cc2c3c(cccc3c1)CC2`, the Potency entry is “inactive”.

With `CCOP(=S)(OCC)Oc1cnc2ccccc2n1`, the Potency result was “inactive”.

Regarding `CC(C)(C)OOC(C)(C)C`, the Potency result is “inactive”.

Consider `CCN(CC)CCO`, for which the Potency result is “inactive”.

Turning to `COC(=O)c1ccccc1C(=O)OC`, the Potency result is “inactive”.

Take `CC(NC(C)(C)C)C(=O)c1cccc(Cl)c1` (stereo not given): the Potency result is “inactive”.

Take `Nc1ccc(Cc2ccc(N)cc2)cc1`: the Potency result is “inactive”.

As to `CCOP(=S)(OCC)SCCSCC`, the Potency entry was “inactive”.

Take `Cc1ccc(N)cc1Cl`: the Potency result was “inactive”.

On to `c1ccc(-c2ccccc2)cc1`, for which the Potency entry was “inactive”.

On to `CCNc1nc(NC(C)C)nc(SC)n1`, for which the Potency result was “inactive”.

Take `COc1ccc2c3c1O[C@H]1[C@@H](O)C=C[C@H]4[C@@H](C2)N(C)CC[C@@]341`: the Potency result was “inactive”.

With `CC1C=[C-]C=C1.[C-]#[O+].[C-]#[O+].[C-]#[O+].[Mn]`, the Potency entry was “inactive”.

`C1CC2OC2CC1C1CO1` (stereo not given): the Potency result is “inactive”.

Take `C[C@]12CC[C@H]3[C@@H](CC[C@@]45O[C@@H]4C(O)=C(C#N)C[C@]35C)[C@@H]1CC[C@@H]2O`: the Potency result is “inactive”.

As to `COP(N)(=O)SC` (stereo not given), the Potency entry was “inactive”.

On to `CC(C)C1(C)N=C(c2nc3ccccc3cc2C(=O)O)NC1=O` (stereo not given), for which the Potency entry is “inactive”.

As to `Clc1ccccc1Cl`, the Potency entry was “inactive”.

Turning to `CC(C)=C[C@@H]1[C@@H](C(=O)OCc2coc(Cc3ccccc3)c2)C1(C)C`, the Potency entry was “inactive”.

Regarding `C#CCN(C)[C@H](C)Cc1ccccc1`, the Potency result was “inactive”.

With `CCCN(CCC)c1c([N+](=O)[O-])cc(C(F)(F)F)cc1[N+](=O)[O-]`, the Potency entry is “inactive”.

Regarding `CCCCOC(=O)c1ccccc1C(=O)OCCCC`, the Potency entry is “inactive”.

`Nc1ccccc1C(=O)O`: the Potency entry is “inactive”.

The record behind these values is PubChem BioAssay (Tox21).
